# Only some compounds are listed: those with a hit (about 1.8% of all), similar ones and a draw of the others.
# TRPML1 ag: qHTS for Agonists of the Human Mucolipin Transient Receptor Potential 1 (TRPML1). Mucolipin-1 (Homo sapiens), Q9GZU1. TRPML1-expressing cells, Ca2+ dye fluorescence, FDSS. activation, % (test concentration not listed). 0.12% of 410,000 active. AID 624414, 2012; in the data active = activation above about 50%; inconclusive = mostly about 30% to 49%; note: 0% is about no effect
#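 Cells: TRPML1-DL, 1X Tet inducer, ~16 h at 37 degrees C/5% CO2. Dye: ABD Ca8 no-wash + quencher, 45-90 min RT. Read: 10 s baseline, compound add, 110 s agonist phase; 54-4 EC80 (4uM final), 110 s antagonist phase.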
# TRPML1 blocker: qHTS for Inhibitors of the Human Mucolipin Transient Receptor Potential 1 (TRPML1) | Mucolipin-1 (Homo sapiens), Q9GZU1 | TRPML1-inducible cells, Ca2+ dye fluorescence, FDSS; stronger effect = lower value; inhibition of EC80 agonist-evoked calcium signal | activity change, negative = inhibition, % (test concentration not listed) | 0.02% of 390,000 active | AID 624415, 2012; in the data active = activity change below about -50%; inconclusive = between about -30% and that limit;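 note: stimulus is agonist 54-4 at its EC80 concentration; % is set by controls: 0 for no effect and ±100 for the full control effect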
#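 TRPML1-DL cells, Tet-induced overnight (~16 h, 37 °C) at 1,500 cells/well, were loaded with Ca8 no-wash dye plus quencher for 45-90 min at room temperature. Compounds were pinned during FDSS kinetic reading; agonist 54-4 at EC80 (4 uM final) then added.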
# GLP1R ag: qHTS of GLP-1 Receptor Agonists. Glucagon-like peptide 1 receptor (Homo sapiens), P43220. HEK293 GLP-1R CRE-luciferase, luminescence, 4-6 h; cells express a hypersensitive GLP-1R form. Potency, µM (doses to about 45.6 µM), without a hit: at the highest dose activation, most hits filed as activators. 0.007% of 380,000 active. AID 624172, 2012; note: potency is the fitted concentration of half-maximal effect; % of control where 0% means no effect
# Target sequence (P43220 whole entry, looked up): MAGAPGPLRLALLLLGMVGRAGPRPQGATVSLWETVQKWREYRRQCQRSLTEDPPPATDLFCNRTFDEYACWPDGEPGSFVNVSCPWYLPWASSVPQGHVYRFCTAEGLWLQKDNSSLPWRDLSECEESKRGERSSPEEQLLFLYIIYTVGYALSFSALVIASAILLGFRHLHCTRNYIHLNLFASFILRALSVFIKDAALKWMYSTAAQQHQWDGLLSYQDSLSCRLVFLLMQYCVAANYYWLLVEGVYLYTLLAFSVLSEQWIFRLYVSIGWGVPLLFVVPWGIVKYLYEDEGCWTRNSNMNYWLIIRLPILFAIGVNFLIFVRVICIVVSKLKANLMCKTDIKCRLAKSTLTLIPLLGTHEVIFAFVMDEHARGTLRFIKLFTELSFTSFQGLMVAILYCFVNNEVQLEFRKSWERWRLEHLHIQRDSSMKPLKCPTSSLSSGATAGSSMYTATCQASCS
# GLP1R inv ag: qHTS of GLP-1 Receptor Inverse Agonists (Inhibition Mode) | Glucagon-like peptide 1 receptor (Homo sapiens), P43220 | HEK293 GLP-1R CRE-luciferase, luminescence, 24 h; GLP-1R form is constitutively active | Potency, µM (doses to about 38.3 µM), for inactives: top-dose activity change, negative = inhibition, most hits filed as inhibitors | 1.6% of 410,000 active; note: potency is the fitted concentration of half-maximal effect; % is set by controls: 0 for no effect and ±100 for the full control effect; nearly all actives have a fitted effect of over 55% in size
#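 qHTS in 1536-well format: reporter HEK293 cells expressing constitutive GLP-1R activity in DMEM + 10% Nu serum, 24 hr with compounds at 37 deg C, luminescence read after 12 min with detection reagent.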
# HEK293 tox: qHTS of GLP-1 Receptor Inverse Agonists: Cytotox Screen | Potency, µM (top dose mostly 38.3 µM), for the others: top-dose activity change, negative = inhibition, actives largely listed as inhibitors | HEK293 cAMP-luciferase reporter cells, luminescence, 24 h | 0.13% of 410,000 active;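 note: loss of luciferase light is scored as toxicity; potency is the fitted concentration of half-maximal effect; % is set by controls: 0 for no effect and ±100 for the full control effect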
#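 Here, cytotoxicity is scored as loss of luminescence. The MLSMR collection was tested on cells seeded in medium containing 10% Nu serum, with a 24 hr compound exposure preceded by 12 hours of culture.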
# Active calls of the source: *; ? = inconclusive; . = no result given; [ ] = another dose, or the depositor's remark. Unless noted, calls come from the whole dose curve; as a rule, active = well fitted curve in the direction sought with a large enough effect; inconclusive = small, poorly fitted or top-dose-only effect, or another doubt; inactive = no such curve, though single readings can be large; an effect the other way counts as inactive or inconclusive.
SMILES,TRPML1 ag,TRPML1 blocker,GLP1R ag,GLP1R inv ag,HEK293 tox
Cc1c(N(C)C)nc2ccccc2c1N,-1,3,4%,13%,7%
CCn1ncc(CN2CCC(C(=O)Nc3cccc(-c4cccc(F)c4)c3)CC2)c1C,0,-5,-3%,5%,5%
COC1=C(C(=O)O)N2C(=O)[C@@H](NC(=O)C(N)C3C=CCC=C3)[C@H]2SC1 (some centres not stated),.,.,-7%,.,.
CCc1ccc(NC(=O)C2(c3ccccc3)CC2(Cl)Cl)cc1 (configuration not stated),54*,-12,-5%,?,3%
COc1ccc(Cl)cc1NC(=O)CN1C(=O)C(C)(C)c2cc(S(=O)(=O)N3CCCCC3)ccc21,1,-7,.,11µM*,-20%
Cc1ccc(-n2c(=O)c3oc4ccccc4c3n(CC(=O)Nc3ccc(F)c(Cl)c3)c2=O)cc1C,0,14,.,-9%,0%
Cc1ccc(C)c(NC(=O)Nc2csc3c2CCCC3)c1,0,12,.,-29%,-1%
COCC1CCN(C(=O)c2cc(COc3ccccc3SC)on2)C1 (configuration not stated),2,0,-6%,-20%,0%
COc1ccc(CNC(=O)c2cc(C3CC3)nc3c2cnn3C(C)C)cc1,3,-9,8%,?,2%
c1ccc2sc(Sc3ncnc4sccc34)nc2c1,-1,6,6%,?,-27%
COc1ccc(NC(=O)CCSc2nc(-c3ccco3)cc(C(F)(F)F)n2)cc1OC,2,25,.,-17%,0%
CCOc1ccc(Nc2oc(/C=C/c3cc(OC)c(OC)c(OC)c3)nc2C#N)cc1,3,20,.,-11%,59%
Cc1cccc(C)c1Nc1sc(C(=O)c2ccccc2)c(N)c1C(=O)Nc1ccc(F)cc1,4,16,.,11µM*,-22%
O=C(c1ccccc1)N(Cc1nc2ccccc2c(=O)[nH]1)C1CCCCC1,1,-15,16%,?,-12%
COc1ccccc1N1CCN(C2CCCN(C(=O)c3cc(C4CC4)on3)C2)CC1 (configuration not stated),1,-61*,1%,-10%,1%
CCN1c2cc(C)ccc2-n2cccc2C12CCN(C(=O)Nc1cc(OC)c(OC)c(OC)c1)CC2,0,-7,.,11µM*,-6%
Cc1[nH]c(-c2ccc(F)cc2)cc1C(=O)N1CCN(c2ccccc2F)CC1,-1,13,3%,?,1%
COc1ccc(NC(=S)N2CCN(C(c3ccccc3)c3ccccc3)CC2)c(OC)c1,4,-4,3%,?,11%[7.66 µM]
COCCNC(=O)CN(c1cc(C(F)(F)F)ccc1Cl)S(C)(=O)=O,2,4,-5%,2%,4%
Cc1ccc(NC(=O)NCCOCCn2c(=O)oc3ccccc32)c(C)c1,-1,1,.,6%,-1%
Cc1cc(C)cc(NC(=O)CN(C)S(=O)(=O)c2ccc3[nH]c4c(c3c2)CCCC4)c1,2,21,.,?,6%
S=C(NCc1ccccc1)NCc1ccccc1,0,7,-3%,-5%,1%
C=CCc1ccccc1OCC(O)CN1CCN(c2ccccc2F)CC1 (configuration not stated),1,-16,-6%,10µM*,-19%
CCOC(=O)[C@]12CCCC=C1N(Cc1ccc(Cl)cc1Cl)C(=O)[C@H](CC(=O)N1CCC(c3ccccc3)CC1)C2,0,.,-4%,11%,5%
O=C(c1ccc(-c2ccccc2Cl)o1)N1CCCCCCC1,2,5,?,5.6µM*,-16%
SMILES,TRPML1 ag,TRPML1 blocker,GLP1R ag,GLP1R inv ag,HEK293 tox
CCNc1nc(SC(C(C)=O)C(C)=O)nc(N(C)C)n1,-1,-10,-9%,0%,2%
COc1cc2c(NC3CCN(C)CC3)nc(N3CCCN(C)CC3)nc2cc1OCc1ccccc1,-1,.,.,.,.
CC(=O)c1ccc(OCC(=O)N2CCCCC2)cc1,.,.,-3%,.,.
CC1(C)CC(NC2C3CC4CC(C3)CC2C4)CC(C)(C)N1 (configuration not stated),0,9,6%,3.2µM*,?
C(=NN=Cc1c[nH]c2ccccc12)c1c[nH]c2ccccc12,2,36,3%,-5%,-3%
O=C1c2[nH]nc(-c3ccccc3O)c2C(c2cccc(Br)c2)N1Cc1ccncc1 (configuration not stated),0,-10,.,13µM*,?
CN(CC(=O)Nc1ccc(Cl)cc1)CC(=O)Nc1sc2c(c1C(N)=O)CCC2,-1,-10,2%,4µM*,-53%
Cc1ccc(C)c(N2CCN(C(c3ccccc3)c3nnnn3C(C)(C)C)CC2)c1 (configuration not stated),86*,.,-3%,11%,-4%
Cc1c(C)n(CCCN(C)C)c2ncnc(NC3CCCCC3)c12,-1,-4,33%,4µM*,-30%
Cc1cc(/C=C2\SC(=S)N(C)C2=O)c(C)n1-c1ccc(O)cc1,.,.,-5%,1.4µM*,9%
CCN(CC)c1ccc2cc(-c3nnc(-c4ccccc4)o3)c(=O)oc2c1,72*,-15,10%,13%,192%
Cc1cc(SCC(=O)NCC(c2cccs2)N2CCOCC2)c(C)cc1Br (configuration not stated),1,-3,0%,11µM*,1%
CCOc1ccccc1NC(=O)c1nnn(-c2ccc3c(c2)OCCO3)c1N,0,-10,7%,2.5µM*,-8%
COc1ccc(OC)c(-c2nnc3n2N=C(c2ccc(OC)c(OC)c2)CS3)c1,.,.,2.2µM*,.,.
CCOc1ccc(C(=O)Nc2cc(-c3ccccc3)no2)cc1,0,-18,.,-10%,-8%
CC1CCCCN1C(=S)NC(=O)c1ccccc1 (configuration not stated),0,-5,4%,?,11µM*
C=C(C)COc1ccc(-c2[nH]ncc2Oc2cccc(OC)c2)c(O)c1,4,-18,-11%,10µM*,?
CC(=O)NCCNc1nc(NCc2cccs2)nc2ccsc12,6,.,-4%,7%,7%
CCN=C1S/C(=C\c2cn(CC)c3ccccc23)C(=O)N1CC,-1,-4,14µM*,?,-9%

# From PubChem BioAssay
